From ChEMBL document CHEMBL4513216, “Probing the Open Global Health Chemical Diversity Library for Multistage-Active Starting Points for Next-Generation Antimalarials” (ACS Infect Dis, 2020)
Among all 69,000 compounds or so, about 8,600 (12%) showed an effect of 50% or more. The sample as a whole holds a higher share of strong results than the screen did.

Test system: Plasmodium berghei
Assay: Screen against P. berghei liver stage (PbLuc), transformed with Luciferase, at 10uM
Type: functional, HepG2
Settings: tested at 10 uM

Row | Compound | INHIBITION [%]
1 | COc1ccc(C(=O)N2CCCCC2c2nccs2)c(OC)c1 (stereo not drawn) | 7.12
2 | CC1CCCCN1C(=O)COc1nc(C(C)(C)C)no1 (stereo not drawn) | -29.2
3 | c1cnc2c(c1)cc(C1CCOCC1)n2CCN1CCOCC1 | 32.4
4 | Cn1ccnc1CN1CCC2(CC(=O)N(c3ccc4c(c3)OCO4)C2)C1 (stereo not drawn) | 4.27
5 | O=C(Nc1nccs1)NC1CCN(Cc2ccccc2)CC1 | 15
6 | O=c1[nH]c(NCc2cccc(OC(F)F)c2)nc2c1CCNC2 | 88
7 | CNc1cc2c(nn1)CCN(C(=O)c1cc(C)n(C3CC3)c1C)C2 | 79.1
8 | CN(C)Cc1cnc2n1CCN(C(=O)NCc1ccccc1)CC2 | 21.6
9 | COCC(O)CN1CCC(=O)N(Cc2ccco2)Cc2ccccc21 (stereo not drawn) | 24.5
10 | CN(Cc1ccc(OC(F)F)cc1)C(=O)CS(=O)(=O)c1ccc(Cl)cc1 | 34.7
11 | CN(Cc1cnccn1)S(=O)(=O)N1CCCC1c1ccco1 (stereo not drawn) | 4.3
12 | O=C(Cn1cc(Cl)cn1)N1CCCC(c2ccn[nH]2)C1 (stereo not drawn) | 28
13 | CCc1cnc(CN(C)C(=O)NC2CCN(C)C2=O)s1 (stereo not drawn) | 68.2
14 | COc1cccc(C2CCN2C(=O)c2cnccn2)c1 (stereo not drawn) | -3.81
15 | O[C@H]1CCCC[C@@H]1N1CCN(CCCc2ccc3c(c2)OCO3)CC1 | 53.8
16 | CCN(Cc1ccc2c(c1)OCO2)S(=O)(=O)N(C)C | -21.9
17 | c1ccc(-c2nccc(N3CCc4c(ncn4C4CC4)C3)n2)cc1 | 40.9
18 | O=C1CCC2(CCCN(c3ncc(F)cn3)CC2)N1CC1CC1 (stereo not drawn) | -57.6
19 | Cc1cccc(C2(O)CCN(C(=O)c3ccccn3)CC2)c1C | 57.8
20 | CCCc1nc(C(=O)N2CCCn3nc(CCC(=O)O)cc3C2)cs1 | -9.86
21 | COc1ccccc1OC1(C(=O)O)CCN(c2ccccn2)CC1 | 40.5
22 | Cc1ncnc2c1CCN(C(=O)CN(C)C)CC2 | 46.7
23 | COc1ccc(CN2CC(O)CN(C(=O)OCC(C)C)CC2=O)cc1 (stereo not drawn) | 15.4
24 | Cc1cc(=O)n(CC(=O)NC2CCCCC2)c2ccccc12 | 70.1
25 | CCn1ccnc1CN1CCN(CC(O)CN2CCOCC2)CC1 (stereo not drawn) | 12.415
26 | COCCCn1ccc(NC(=O)NCc2cccc(N(C)C)c2)n1 | 21.5
27 | O=C(Cc1ccsc1)N1CCCC(CNS(=O)(=O)Cc2ccccc2)C1 (stereo not drawn) | 34.6

Row | Compound | INHIBITION [%]
28 | O=c1cc(CN2C[C@@H]3CC[C@H]2CN(Cc2ccccc2)C3)[nH]c(=O)[nH]1 | 34
29 | CC(=O)Nc1ncc(S(=O)(=O)Nc2cccc(F)c2)s1 | -13
30 | COc1ccc(-n2cccn2)c(CN2CCC(O)(CO)CC2)c1 | 21.2
31 | O=C1N(c2ccsc2)CCC12CCCN(c1ccccn1)C2 (stereo not drawn) | 42.1
32 | CC(CNC(=O)c1cc(Cl)ccc1F)N1CCCC1 (stereo not drawn) | 33.8
33 | CC(=O)c1nn(-c2cccc(Cl)c2)c(C)c1C(C)=O | 12.3
34 | CCC(C)NC(=O)c1sccc1-n1cnnn1 (stereo not drawn) | -5.22
35 | Cc1ccc(F)c(NC(=O)CCC(=O)N(C)Cc2nc(C)c[nH]2)c1 | 53.9
36 | Cn1ccc(C(=O)N2CCN(Cc3ccccc3F)CC2)cc1=O | -57
37 | COc1cccc2c1CCCCN2C(=O)c1oc(C)nc1C | 53.7
38 | COc1cnc(C2(O)CCN(C(=O)c3cccnc3)CC2)c(OC)n1 | 60.8
39 | Cn1cc(CN2CCC[C@]3(C[C@H](Oc4ncccc4F)CO3)C2)cn1 | 31.5
40 | O=C(NC1CC1)[C@H]1C[C@H]2OCC[C@H]2N(Cc2cccc3ccccc23)C1 | 11.4
41 | O=C(NCCc1cccs1)[C@]12COC[C@H]1CN(Cc1ccncc1)C2 | 54.8
42 | COc1cc(OC)cc(C(=O)N2CCOCC2c2[nH]ncc2C)c1 (stereo not drawn) | 46.25
43 | CC(C)N(CC(C)(C)O)C(=O)NC1CC1 | 23.5
44 | CSCCC(=O)N1C[C@H](Nc2ccnc(C)n2)[C@@H](C(C)C)C1 | -15.5
45 | CCc1nc(CN2CCCN(C(=O)c3cccn3C)CC2)cs1 | -69.6
46 | CNC(=O)CN1CCOCC2(CCCN(Cc3ccoc3)C2)C1 (stereo not drawn) | -2.35
47 | CCS(=O)(=O)CCNc1nc(C2CCCC2)nc2c1cnn2C | 1.93
48 | COCCN(CCOC)C(=O)c1c[nH]nc1-c1cccc(F)c1 | -3.24
49 | Cc1nc(CN2CCN(C(=O)CCc3cccc(Cl)c3)CC2)no1 | 75.2
50 | CN(C)C(=O)N1CCC(c2nc3ccc(N4CCCC4)cn3n2)CC1 | 47.9
51 | Cc1nc(C(=O)N(CC2CCCO2)c2ccncc2)cs1 (stereo not drawn) | 45.5
52 | COc1ccc(C2Nc3cc(Cl)ccc3C3=NCCN32)cc1CO (stereo not drawn) | 46
53 | COc1ccc(CNc2cnn(CC(F)F)c2)cc1 | 64.9
